D1 antagonist = antagonists of human D1 dopamine receptor; hit rate 3.2% among 360,000; HEK293 TREx D1 cells, calcium flux, dopamine EC80; hits give low values; activity change, negative = inhibition, % at 10 µM; P21728; in the data active means activity change below about -30%; further: on the % scale 0 is the no-effect control and ±100 the full control effect
Target sequence (P21728 whole entry, looked up): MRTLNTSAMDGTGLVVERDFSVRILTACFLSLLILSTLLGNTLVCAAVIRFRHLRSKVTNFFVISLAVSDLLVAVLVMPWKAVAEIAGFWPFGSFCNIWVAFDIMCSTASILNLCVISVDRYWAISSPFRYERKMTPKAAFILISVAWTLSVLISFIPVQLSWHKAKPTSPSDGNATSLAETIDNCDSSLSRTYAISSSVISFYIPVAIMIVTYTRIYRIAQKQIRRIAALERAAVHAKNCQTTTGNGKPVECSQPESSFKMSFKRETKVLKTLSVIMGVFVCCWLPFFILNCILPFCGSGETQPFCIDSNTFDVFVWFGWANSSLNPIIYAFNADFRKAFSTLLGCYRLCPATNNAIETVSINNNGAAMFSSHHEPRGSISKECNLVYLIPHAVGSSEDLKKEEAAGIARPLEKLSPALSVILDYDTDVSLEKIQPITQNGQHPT
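Tetracycline-induced HEK293 T-REx cells with force-coupled D1 receptor were loaded with a no-wash calcium dye. Compound was added after a 10 s baseline and read kinetically for 180 s; EC80 dopamine was then added and calcium flux followed another 180 s.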
TRHR enhancer = allosterically enhances the human TRH receptor; hit rate 0.66% among 360,000; AID 493056; TRHR cells, fluo-8 calcium fluorescence, EC20 TRH enhancement; enhancement, % at 2 µM; in the data active means enhancement above about 30%; further: 0% is about no effect
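Enhancer read-out: after compound pinning and an initial kinetic agonist-mode read, an EC20 of TRH (10 nM final) was injected and fluo-8 calcium signal (Ex 480/Em 530) followed at 1 s/cycle for 100 cycles in TRHR-expressing cells.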
GRP78 ERSR act = ER stress response induction in glioma; U87-MG GRP78 promoter luciferase reporter, 16 h; Potency, µM, for the others: at the highest dose activation, actives largely listed as activators; hit rate 0.02% among 420,000; active means well fitted activation curve with a large enough effect; further: potency means the concentration at half of the fitted maximal effect; series mostly up to about 76 µM; % of control where 0% means no effect; nearly all actives have a fitted effect of over 35% in size
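Stably transfected U87-MG glioma cells carrying a GRP78-based luciferase sensor; 16 h compound incubation. Luminescence end-point read 10 min after Bright-Glo addition at room temperature.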
TRHR ag = activates the human TRH receptor; hit rate 0.18% among 360,000; activation, % at 2 µM; TRHR cells, calcium flux fluo-8, FDSS agonist mode; further: 0% is about no effect
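Fluo-8-loaded TRHR cells; 10 s baseline, compound added, kinetic Ca2+ fluorescence read 1/s, agonist mode.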
D1 agonist = agonists of human D1 dopamine receptor. hit rate 1% among 360,000. activation, % at 2 µM. HEK293 T-REx D1 cells, calcium flux, agonist mode. P21728. AID 504660; further: 0% is about no effect
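Tetracycline-induced HEK293 TREx D1 cells, force-coupled to calcium signalling, were dye-loaded with a no-wash calcium kit. Compound was pin-added after a 10 s baseline. Fluorescence was read kinetically at 1 cycle/s for 180 s, with calcium rises flagged as agonism.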
D1 PAM = potentiators of human D1 dopamine receptor; P21728; HEK293 TREx D1 cells, calcium flux, dopamine EC20 potentiation; potentiation, % at 10 µM; hit rate 0.036% among 360,000; AID 504651; in the data active means potentiation above about 30%; further: 0% is about no effect
An asterisk follows results filed as active; nt = not tested or not shown; ! = a repeat was not active. This is a sample that favours compounds with a hit; in the whole collection about 4% have one here. Unless noted, no stated cut-off is given here; in the data, active means activation above about 30%; inactive means the rest.

SMILES | D1 antagonist | TRHR enhancer | GRP78 ERSR act | TRHR ag | D1 agonist | D1 PAM
COc1ccc(C(=O)NCCc2nnc3n2CCN(CC2CC=CCC2)CC3)cc1 (stereo unspecified) | nt | nt | -5.4% | nt | nt | nt
Cc1ccccc1OCC(=O)Nc1ccccc1C(=O)OCc1cc(=O)n2ccsc2n1 | 11.3 | 0.2 | -2.4% | -1.3 | -1.4 | 0.1
COc1ccc(NS(=O)(=O)c2cc(NC(=O)c3cccs3)ccc2N2CCOCC2)cc1 | -7.6 | 18.4 | 0.0% | 0.0 | 2.0 | 3.2
CCCc1cc(C(=O)OCC(=O)N(CCC)c2c(N)n(Cc3ccccc3)c(=O)[nH]c2=O)sc1C | 60.8 | 3.4 | -0.8% | 0.2 | 24.2 | 39.6*
Cc1ccc(C)c(NC(=O)CN(C)C(=O)c2oc3c(Cl)cccc3c2C)c1 | 8.0 | -0.4 | -2.0% | 0.1 | 3.8 | 3.2
CCOC(=O)c1ccc(NC(=O)c2ccccc2[N+](=O)[O-])cc1 | 2.7 | 3.5 | 2.8% | -0.3 | 1.1 | -4.0
Nc1cc2cccnc2cc1Cl | nt | nt | 4.2% | nt | nt | nt
COc1ccc(F)cc1-c1cc(C(=O)NCc2cc(C(F)(F)F)cc(C(F)(F)F)c2)[nH]n1 | nt | nt | -3.0% | nt | nt | nt
Cc1nc(C)n(CC(=O)N2CCOc3ccc(CN4CCN(C)C[C@@H]4c4ccccc4)cc3C2)n1 | nt | nt | -3.5% | nt | nt | nt
CCC(CC)C(=O)Nc1cccc(C(=O)N2CCCCCC2)c1 | 2.5 | -0.4 | -1.1% | 0.0 | 2.9 | -0.8
COc1ccc(N(CC(=O)NCc2ccco2)S(C)(=O)=O)cc1OC | -0.6 | -7.2 | -4.5% | -0.1 | 1.0 | -3.1
CCC(CC)C(=O)Nc1cccc(-c2ccc3nncn3n2)c1 | 4.5 | 31.4* | 0.1% | 4.9 | 0.7 | -3.3
COc1ccc(CN=C2Nc3ccccc3CS2)cc1 | -31.9* | -6.5 | 4.7% | 0.6 | 11.2 | -6.7
O=c1[nH]c2ccc([N+](=O)[O-])cc2[nH]1 | nt | nt | -1.3% | nt | nt | nt
CSc1ncccc1C(=O)OCC(=O)c1cc(C)n(CC2CCCO2)c1C (stereo unspecified) | -33.7* | -5.5 | -7.2% | 0.0 | 4.5 | -10.4
CNc1nc(Oc2ccc(=O)n(C)n2)nc(N2CCOCC2)n1 | -30.6*! | 6.7 | -2.3% | 0.5 | 1.9 | -9.7
CCOc1ccc2nc(N3CCC(C(=O)NC4CCCCC4)CC3)sc2c1 | -3.2 | -0.1 | -2.0% | 0.1 | 8.6 | -0.1
Cc1nn(C(C)C(=O)NC2CCCCC2)c(=O)c2c1sc1ccccc12 (stereo unspecified) | -34.1* | 2.6 | -3.7% | 0.8 | 9.2 | -3.6
Cc1cc(NC(=O)CSCC(=O)N(C)Cc2cccc(Cl)c2)no1 | -18.3 | -2.2 | -4.1% | -0.3 | 3.2 | -10.6
Nc1ccn(CC(=O)NCc2ccccc2)c(=O)n1 | 4.3 | 2.9 | -1.1% | 0.5 | 0.6 | 2.4
Cc1cccc(NC(=O)CSc2nc(C)c(Cc3ccccc3)c(=O)[nH]2)c1C | -31.4*! | -4.2 | nt | -0.8 | 1.1 | -5.9
CCOC(=O)Cn1c(C2CC(=O)N(c3ccc(C)cc3)C2)nc2ccccc21 (stereo unspecified) | -45.7* | 0.6 | -3.0% | -0.2 | 8.8 | -3.6
COc1ccc(OC)c(NC(=O)Cn2c(=O)oc3cc(S(=O)(=O)NCc4ccccc4)ccc32)c1 | -8.3 | 0.5 | -1.3% | -0.1 | 5.5 | 5.7
COc1cccc(NC(=O)Cc2cccs2)c1 | -14.4 | -2.9 | -2.4% | 0.2 | 4.1 | -3.5
O=C(OC1CCCCC1=O)c1cccc(S(=O)(=O)N2CCCCC2)c1 (stereo unspecified) | -8.0 | -2.4 | -5.3% | -0.3 | 2.9 | 3.0
SMILES | D1 antagonist | TRHR enhancer | GRP78 ERSR act | TRHR ag | D1 agonist | D1 PAM
CCOc1cc(CNCCc2ccc(S(N)(=O)=O)cc2)cc(Cl)c1OCc1ccccc1 | -16.0 | 12.4 | -7.5% | -0.1 | 34.0* | -6.1
CCN(CC(=O)Nc1cccc(OC)c1)C(=O)c1ccco1 | 6.8 | 12.1 | -5.3% | -2.1 | 8.9 | 2.5
O=c1c(N2CCCCC2)csc2ccc(F)cc12 | -74.8* | 0.6 | 2.2% | 0.3 | 3.5 | 4.9
O=c1[nH]c2ccccc2nc1/C=C/c1ccc(F)cc1 | -8.6 | 1.4 | 1.9% | -2.4 | 35.3* | -4.8
Cc1cccc(C)c1-n1ncc(C(=O)N2CCN(c3ccccn3)CC2)c1C1CCN(C(=O)OC(C)(C)C)CC1 | 15.0 | -21.3 | -1.1% | -0.7 | 1.1 | -2.6
S=C(NCCc1c[nH]c2ccccc12)NC1CCCC1 | -38.8* | -1.6 | 2.4% | 0.7 | 7.2 | 0.6
CCOC(=O)/C(C#N)=C/c1ccc(-c2ccc(Br)cc2)o1 | -21.5 | 36.8* | 2.8% | 9.3 | 9.9 | -1.1
CCOc1ccc(Nc2cc(C(=O)NCc3ccccc3Cl)c3ccccc3n2)cc1 | -10.4 | -3.0 | 2.7% | 0.1 | -0.8 | 1.7
CCC1CN(CCNC(=O)c2cccc(C(=O)OC)c2)Cc2cc(OC)ccc2O1 (stereo unspecified) | nt | nt | -2.5% | nt | nt | nt
Cc1ccc(COCCN2CCN(S(=O)(=O)c3ccccc3)CCC2=O)cc1 | -40.5* | 1.0 | -1.3% | -0.4 | 0.9 | -6.1
CN(C)CC1CCCCC1C1(O)c2ccccc2CSc2sccc21 (stereo unspecified) | -2.2 | 15.5 | -9.5% | -0.5 | 78.3* | -15.7
S=C(NC1CCCC1)N1CCN(C/C=C/c2ccccc2)CC1 | -35.6* | 4.9 | 1.8% | -1.3 | 16.0 | -9.7
Cc1ccc(NC(=O)c2ccc(OC(=O)c3ccco3)cc2)cc1 | -1.7 | -12.0 | 3.5% | 1.3 | 0.7 | -3.2
COc1ccc(CC(=O)Nc2c(C(=O)N3CCN(c4ccccc4)CC3)oc3ccccc23)cc1OC | -30.7*! | -3.0 | 0.2% | 0.1 | -0.9 | -4.0
O=S(=O)(c1ccc(Cl)cc1)N(Cc1ccccn1)Cc1ccccn1 | 2.6 | -5.1 | 0.1% | -0.8 | 3.2 | -3.0
CCN(CC)c1ccc(C2=NNC(=O)CC2C)cc1[N+](=O)[O-] (stereo unspecified) | -43.7* | 20.9 | -1.6% | -0.8 | 3.0 | -8.8
CNS(=O)(=O)c1cn(CC(=O)N2CCN(c3ccc(Cl)cc3)CC2)cc1S(=O)(=O)NC | -4.2 | 1.1 | -1.9% | -0.5 | 0.7 | -1.5
CCOC(=O)c1c(NC(=O)CSc2nnc(-c3ccco3)o2)sc(C(C)=O)c1C | -5.7 | -1.9 | -1.7% | -0.2 | -0.7 | -5.3
O=C(Nc1ccc(F)cc1F)Nc1ccc(F)cc1F | 0.1 | -8.5 | 7.9% | 2.1 | 5.0 | -1.8
CC(C)(C)OC(=O)N1CCC(c2c(C(=O)Nc3ccc4c(c3)OCCO4)cnn2-c2ccccc2)CC1 | -30.3* | 6.3 | -3.2% | -0.1 | 1.6 | -7.8
CCCCNc1oc(-c2ccc(COc3ccccc3C)o2)nc1C#N | 0.0 | -1.9 | -0.2% | 0.2 | 2.3 | -0.1
N#CC(C#N)=C1C=C2C=C(N3CCCCC3)CCC2CC1 (stereo unspecified) | -29.0 | -20.7 | -3.9% | 248.7* | 671.3* | -6.5
CCCc1cc(F)c(S(=O)(=O)N2CCN(S(=O)(=O)c3ccc4c(c3)OCCO4)CC2)cc1F | 6.1 | 2.1 | nt | 1.2 | 4.4 | 5.8
O=C(NCCCN1CCN(c2cccc(Cl)c2)CC1)c1ccc2nc(Cc3ccccc3)oc2c1 | -32.6* | 1.2 | -6.4% | 0.6 | 17.8 | -4.6
Cc1ccnc2nc(C(=O)OCCOc3ccc(Cl)cc3)nn12 | -36.7* | 3.0 | -2.1% | -0.2 | 7.0 | -3.7

Bioassay records from PubChem BioAssay.
